# Reference: PubChem BioAssay (NCI)
# “And” between values parts separate entries of the source, which are not always exact repeats. Equal values may be shown once. About 83,000 compounds went through this panel and 20% of them were active in at least one assay; those are over-represented in the sample as a whole.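 Percent growth is the endpoint: 0 to 100 indicates growth inhibition (40 means 60% inhibition), 0 means no net growth, and negative values indicate cell death.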 The source made the active and inactive calls. How the source made its calls: active means growth percent below 10; inactive means the rest.
# Assays:
# Assay in all cases: NCI-60 one-dose screen, 48 h (100 = growth as untreated, 0 = no growth, -100 = all killed)
# Details in all cases: 10 µM unless noted
# [1] = test system: SK-MEL-2 melanoma
# [2] = test system: EKVX NSCLC
# [3] = test system: SN12C renal
# [4] = test system: UO-31 renal
# [5] = test system: TK-10 renal
# [6] = test system: ACHN renal
# [7] = test system: CAKI-1 renal
# [8] = test system: A498 renal
# [9] = test system: CCRF-CEM leukemia
# [10] = test system: MOLT-4 leukemia
Compound,growth [1],growth [2],growth [3],growth [4],growth [5],growth [6],growth [7],growth [8],growth [9],growth [10]
O/N=C(/c1ccccc1)c1ccc2c3c(cccc13)CC2,96.2% (inactive) and 92.7% (inactive),79.5% (inactive),93.1% (inactive) and 85.7% (inactive),73.4% (inactive) and 81.3% (inactive),113% (inactive) and 89.7% (inactive),101% (inactive) and 94.5% (inactive),71.5% (inactive) and 72.5% (inactive),78.3% (inactive) and 89.2% (inactive),75.3% (inactive) and 82.8% (inactive),74.7% (inactive) and 72.9% (inactive)
Cc1ccccc1SSc1ccccc1C,24.3% (inactive),114% (inactive),84.9% (inactive),78.4% (inactive),85.5% (inactive),0.0765% (active),60.5% (inactive),96.2% (inactive),79% (inactive),83.9% (inactive)
COc1cc(NS(=O)(=O)C(C)C)cc(-c2cc(-c3ccc(N4CCNCC4)cc3)cnc2N)c1,117% (inactive),109% (inactive),64.6% (inactive),70% (inactive),115% (inactive),93.2% (inactive),87.1% (inactive),75.3% (inactive),66.7% (inactive),37.2% (inactive)
CC(=NCc1ccccc1)c1ccc(O)cc1O,107% (inactive),111% (inactive),91.8% (inactive),81.7% (inactive),92.8% (inactive),96.6% (inactive),107% (inactive),100% (inactive),85% (inactive),89.7% (inactive)
Cc1ccc(-c2nc(SCC(=O)c3ccc(C#N)cc3)[nH]c(=O)c2C#N)cc1,104% (inactive),113% (inactive),108% (inactive),76.7% (inactive),99.7% (inactive),96.1% (inactive),93.4% (inactive),105% (inactive),114% (inactive),110% (inactive)
CCCc1cc(C(N)=S)ccn1,103% (inactive),99.1% (inactive),105% (inactive),76.4% (inactive),100% (inactive),102% (inactive),96.1% (inactive),125% (inactive),113% (inactive),105% (inactive)
COc1ccc(-c2cc(=O)c3c(O)cc(O)cc3o2)cc1,116% (inactive),103% (inactive),102% (inactive) and 82% (inactive),-74.8% (active) and 92.7% (inactive),119% (inactive) and 104% (inactive),97.5% (inactive) and 97.2% (inactive),108% (inactive) and 105% (inactive),97.5% (inactive),94.2% (inactive) and 86.6% (inactive),76.4% (inactive) and 85.6% (inactive)
CN1CCN(C(=O)OCc2nc3c(N4CCOCC4)nc(Cl)nc3n2C)CC1,-57.4% (active),-43.6% (active),-75.1% (active),-100% (active),-78% (active),-94.5% (active),-75.2% (active),-15.5% (active),-6.96% (active),-24.8% (active)
C=C(C)[C@@H]1CC[C@]2(C(=O)N3CCN(C)CC3)CC[C@]3(C)[C@H](CC[C@@H]4[C@@]5(C)CC(CCCNC(C)=O)(CCCNC(C)=O)[C@H](OC(C)=O)C(C)(C)[C@@H]5CC[C@]43C)[C@@H]12,112% (inactive),96.4% (inactive),96.5% (inactive),80.5% (inactive),109% (inactive),101% (inactive),79.3% (inactive),109% (inactive),91.8% (inactive),85.7% (inactive)
COc1cccc(NC(=O)c2sc3nc(C)c(C(O)c4ccccc4)cc3c2N)c1 (stereo not given),37.8% (inactive),47.7% (inactive),18.5% (inactive),48% (inactive),50.8% (inactive),30.9% (inactive),35.1% (inactive),-0.498% (active),14.3% (inactive),11.8% (inactive)
O=S(=O)(Nc1cc(Sc2cccc3cccnc23)c(O)c2ccccc12)c1ccc(F)cc1,1.64% (active),37.1% (inactive),-15% (active),-11.2% (active),17.1% (inactive),0.351% (active),11.9% (inactive),70.4% (inactive),5.42% (active),-18.4% (active)
O=C(Cc1ccc(F)cc1)c1ccccc1,114% (inactive),113% (inactive),99.4% (inactive),95.6% (inactive),104% (inactive),110% (inactive),106% (inactive),99.8% (inactive),88% (inactive),93.1% (inactive)
